Laboratory results published in PubChem BioAssay AID624169 (The Scripps Research Institute Molecular Screening Center, 2012).
Screen size: about 360,000 compounds; about 2,400 (0.67%) were called active.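 Rule for the calls: active = activation above a run cutoff, the mean activation of all tested compounds plus 3 SD (cut at about 14% in these data); inactive = the rest.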 For the sample, actives were picked, then their nearest neighbours and some compounds at random.

biological target: 5-hydroxytryptamine receptor 2A (Mus musculus) (UniProt P35363); test: mouse Htr2a agonists via beta-arrestin recruitment, primary screen, cell-based, luminescence (AID 624169); conditions: CHO-K1 mHTR2A beta-arrestin complementation, at 7.6 µM, active compounds read high, percent of 30 µM serotonin response;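 note: 0% = plate median of compound wells and 100% = 30 µM serotonin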
Sequence (P35363 whole entry, looked up): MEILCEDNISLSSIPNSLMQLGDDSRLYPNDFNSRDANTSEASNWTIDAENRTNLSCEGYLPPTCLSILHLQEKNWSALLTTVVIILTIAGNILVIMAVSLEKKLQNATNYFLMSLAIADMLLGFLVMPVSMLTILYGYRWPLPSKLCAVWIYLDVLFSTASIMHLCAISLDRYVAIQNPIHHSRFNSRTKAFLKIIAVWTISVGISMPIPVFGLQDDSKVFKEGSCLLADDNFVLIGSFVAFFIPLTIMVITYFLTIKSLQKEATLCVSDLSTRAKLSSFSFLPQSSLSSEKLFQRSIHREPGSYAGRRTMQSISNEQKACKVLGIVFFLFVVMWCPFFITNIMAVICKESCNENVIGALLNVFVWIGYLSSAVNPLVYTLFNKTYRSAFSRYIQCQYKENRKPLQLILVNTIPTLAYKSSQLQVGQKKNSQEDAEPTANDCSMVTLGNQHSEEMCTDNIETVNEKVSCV

activation, inactive:
COc1ccc(C(=O)c2c(C)oc3cc([N+](=O)[O-])c(O)c([N+](=O)[O-])c23)cc1 -5.67%
COc1nc(NC2CCCCC2)nc(N2CCCCCC2)n1 -0.64%
COc1ccccc1C(=O)NC(CCSC)C(=O)N1CCN(C(C)=O)CC1 (stereo not given) -3.47%
Cc1ccc(S(=O)(=O)N[C@H]2CCC[C@@H]2O)cc1 0.49%
CS(=O)(=O)c1ccc(Cl)c(NC(=O)COC(=O)c2cccc(S(=O)(=O)N3CCCC3)c2)c1 -2.1%
Nc1[nH][nH]c(=O)c1N=Nc1ccc2c(c1)OCO2 -2.91%
COc1ccc(NC(=O)COC(=O)c2ccncc2)c(OC)c1 -1.11%
CC(=O)NCC(=O)N(C)C(C(=O)Nc1ccc2c(c1)OCCO2)c1ccccc1 (stereo not given) 1.2%
Cc1ccc(S(=O)(=O)NCc2ccc(C(=O)NC3CCC(C)CC3)cc2)cc1 (stereo not given) -3.68%
O=C1CCCC(O)=C1C=NCCc1ccccc1 2.15%
Cc1ccc(/C=N/NC(=S)NC2CCCCC2)o1 4.42%
COC(=O)[C@@]1(Cc2ccc(F)cc2)[C@H]2c3cc(C(=O)N4CCCC4)n(C[C@H](O)CO)c3C[C@H]2CN1C(=O)c1ccccc1 3.75%
O=C1C2N=NN(CC(=O)N3N=C(c4cccc5ccccc45)CC3c3ccccc3)C2C(=O)N1c1ccccc1 (stereo not given) 2.13%
Cc1ccc(OCc2nnc(NC(=O)OCC(C)C)s2)cc1 -4.72%
O=C(Cc1ccccc1Cl)N1CCOCC1 -3.57%
O=C(c1cccs1)n1nc(NCc2ccccc2)nc1NCc1ccccc1 -1.74%
O=C(OCC(=O)N1CCN(C(=O)c2ccco2)CC1)c1c(Cl)cccc1Cl -3.04%
CN(c1ccc(O)cc1)c1nc(-c2cccnc2)cs1 -2.76%
CC(=O)OCCOCn1cnn2c(=O)c(Br)c(C)nc12 1.26%
O=C(NCCS(=O)(=O)N1CCN(c2ccc(F)cc2)CC1)c1ccc2c(c1)OCO2 5.83%
S=C(Nc1ccc(Cl)cc1Cl)N1CCCC1 -3.15%
CCCNC(=O)C1(C)CCN1C(=O)C1(c2ccccc2)CC1 (stereo not given) -0.58%
COC(=O)c1ccc(NS(=O)(=O)c2cc3c4c(c2)C(C)C(=O)N4CCC3)cc1 (stereo not given) 2.55%
CC(=O)NS(=O)(=O)c1ccc(NC(=O)C2C3C=CC(C3)C2C(=O)O)cc1 (stereo not given) 2.61%
Cc1cc(C)cc(NC(=O)COc2coc(CN3CCN(c4ccccc4)CC3)cc2=O)c1 6.93%
CCCCNC(=O)C[C@@H]1C[C@@]2(C(=O)OCC)CCC=C2N(Cc2ccco2)C1=O -3.77%
CCOCCCNC(=O)C(=O)NCCCOCC 0.95%
COc1ccc(CCNC(=O)C2CCCN2C(=O)Nc2ccccc2)cc1OC (stereo not given) -3.12%
Cc1oc2nc(SCC(=O)NCc3cccnc3)nc(N)c2c1C 0.74%
CCOC(=O)c1sc(NC(=O)CSc2n[nH]c(CC)n2)nc1C -3.89%
Cc1ccc(NC(=O)CSc2nnc(CNC(=O)c3ccccc3F)o2)cc1 -0.39%
Cc1cc(O)c(C2(O)C(=O)Nc3ccccc32)cc1C (stereo not given) -4.53%
C/C(CC(=O)NC(C)(C)C)=N\NC(=O)c1ccco1 5.46%
O=[N+]([O-])c1ccc2oc(-c3cccc(O)c3)nc2c1 -2.7%
COc1ccccc1NC(=O)c1ccc(N2CC3CC(C2)c2cccc(=O)n2C3)c(NC(=O)c2cccnc2)c1 (stereo not given) 3.35%
COc1ccc(N)cc1NC(=O)CN1CCOCC1 -3.94%
CC(C)(C)NC(=O)Cn1cnc2cc([N+](=O)[O-])ccc2c1=O -0.6%
Cn1cc(S(=O)(=O)N2CCC(Cc3ccccc3)CC2)c(=O)n(C)c1=O -1.79%
CC(=O)Oc1ccc2c(=O)oc(-c3ccc([N+](=O)[O-])cc3)nc2c1 6.81%
CCOC(=O)N1CCC(Nc2c(NCCCN3CCN(c4ccc(OC)cc4)CC3)c(=O)c2=O)CC1 4.04%
O=C(NCc1ccccc1)[C@@H]1CSC2c3ccccc3C(=O)N21 (stereo not given in full) 1.3%
Cc1ccc(OC(=O)c2ccccc2C(=O)OCC(F)(F)C(F)F)cc1 -7.85%
CCCCn1nc(C(=O)Nc2cccc(C(=O)NC3CC3)c2)c2ccccc2c1=O 2.3%
CC(C)CN(C(=O)c1cccc(S(=O)(=O)N2CCCCC2)c1)C1CCS(=O)(=O)C1 (stereo not given) 3.09%

activation, active:
CCOC(=O)c1cc(-c2ccccc2C)n(Cc2cc(C)no2)n1 22.5%
CS(=O)(=O)c1ccc2nc(NC(=O)C3CCCCC3)sc2c1 14.9%
Cc1ccc(C(=O)N/C(=C/c2cccs2)C(=O)N2CCCCC2)cc1 19.9%
Cc1c(C(=O)NCC2CC2)sc(=O)n1Cc1cccc(F)c1 15%
NNc1cccc(C=Cc2ccccc2)cc1=O 15.7%
CC1(Cc2cccc(C#N)c2)C(=O)Nc2ccc(-c3cccc(C(F)(F)F)c3)cc21 (stereo not given) 16.7%
O=C(Nc1cc(=O)[nH]c2ncnn12)c1ccccc1Cl 16.4%
CCn1cc(C(=O)OCC(=O)Nc2cccc(C)c2)c(=O)c2ccc(C)nc21 20.9%
Cc1ccc(C(=O)NCC(=O)OCc2nnc(-c3ccccc3)o2)cc1 14.8%
CSc1ncnc2c1ncn2CCCNCc1cccs1 19.2%
COCCN(Cc1cc2cc3c(cc2nc1Cl)OCO3)C(=O)c1cccc(C)c1 16.6%
